# In PMC11062922 (Nature Chemical Biology, 2023):
# Read-outs that look alike come from different tables or passages of the source.
# Columns and labels:
# Design in all cases: species or system human, MV4-11 + K-562 + COLO205 + SK-N-BE2 + OVCAR-8
# CDC42BPA = details: read-out: apparent Kd; compound concentrations: 100 nM and 1000 nM (sheet 'Samples'), CATDS: 1.08451954536147E-2; n = 1
# CDC42BPG = details: read-out: apparent Kd, n = 1
# MTOR = details: read-out: apparent Kd, n = 1
# PRKG1 = details: read-out: apparent Kd, n = 1
# ROCK1 = details: read-out: apparent Kd, compound concentrations: 100 nM and 1000 nM (sheet 'Samples'), n = 1
# AXL = details: read-out: apparent Kd, n = 1
# FYN = details: read-out: apparent Kd, n = 1
# IRAK3 = details: read-out: apparent Kd, n = 1
# LYN = details: read-out: apparent Kd, n = 1
# ULK1 = details: read-out: apparent Kd, n = 1
# RIPK2 = details: read-out: apparent Kd, n = 1
# CSK = details: read-out: apparent Kd, n = 1
# EPHA1 = details: read-out: apparent Kd, n = 1
# EPHB3 = details: read-out: apparent Kd, n = 1
# TGFBR2 = details: read-out: apparent Kd; compound concentrations:100 nM and 1000 nM (sheet 'Samples'); n = 1
# CDK2 = details: read-out: apparent Kd; compound concentrations: 100 nM and 1000 nM (sheet 'Samples'), CATDS: 7.0892729990410901E-3; n = 1
# PDGFRB = details: read-out: apparent Kd; compound concentrations: 100 nM and 1000 nM (sheet 'Samples'), CATDS: 6.5181238774795402E-3; n = 1
# PIK3CG = details: read-out: apparent Kd, n = 1
# ICK = details: read-out: apparent Kd; compound concentrations: 100 nM and 1000 nM (sheet 'Samples'), CATDS: 2.2639550880060699E-2; n = 1
# [1] = compound concentrations:100 nM and 1000 nM (sheet 'Samples')
structure (smiles),measurement,setting,value
CN(c1ccc(NC(=O)Nc2cccc(Cl)c2)cc1)c1ccnc(N)n1.Cl [GW830707A],potency estimated from few doses,CDC42BPA,1270 nM
same,potency estimated from few doses,"CDC42BPG; compound concentrations: 100 nM and 1000 nM (sheet 'Samples'), CATDS: 2.2022337119778398E-2",40.9 nM
same,potency estimated from few doses,"MTOR; compound concentrations: 100 nM and 1000 nM (sheet 'Samples'), CATDS: 2.8595787466671799E-2",22.6 nM
same,potency estimated from few doses,"PRKG1; compound concentrations: 100 nM and 1000 nM (sheet 'Samples'), CATDS: 9.7555331639362503E-2",3.28 nM
same,potency estimated from few doses,ROCK1; CATDS: 3.6596827517009503E-2,14.2 nM
CNC(=O)c1ccccc1Nc1nc(Nc2ccc(N3CCOCC3)cc2)ncc1Cl.Cl [GSK1576028A],potency estimated from few doses,AXL; [1],732 nM
same,potency estimated from few doses,FYN; [1],369 nM
same,potency estimated from few doses,IRAK3; [1],3.81 nM
same,potency estimated from few doses,LYN; [1],1010 nM
same,potency estimated from few doses,ULK1; [1],1420 nM
Fc1ccc(-c2c(-c3ccncc3)[nH]c3cccnc23)cc1 [RO1153853-000],potency estimated from few doses,"RIPK2; compound concentrations: 100 nM and 1000 nM (sheet 'Samples'), CATDS: 7.5197956220231496E-2",498 nM
NCCNS(=O)(=O)c1ccc(-c2ccnc3[nH]ccc23)cc1 [GSK977617A],potency estimated from few doses,AXL; [1],1330 nM
same,potency estimated from few doses,CDC42BPG; [1],442 nM
same,potency estimated from few doses,CSK; [1],757 nM
same,potency estimated from few doses,EPHA1; [1],723 nM
same,potency estimated from few doses,EPHB3; [1],1780 nM
same,potency estimated from few doses,FYN; [1],1010 nM
same,potency estimated from few doses,LYN; [1],936 nM
same,potency estimated from few doses,PRKG1; [1],621 nM
same,potency estimated from few doses,RIPK2; [1],974 nM
same,potency estimated from few doses,ULK1; [1],718 nM
Cc1ccc2c(-c3ccncc3)c(-c3ccc(F)cc3)nn2c1.Cl [GW461484A],potency estimated from few doses,CSK; [1],893 nM
same,potency estimated from few doses,EPHA1; [1],643 nM
same,potency estimated from few doses,EPHB3; [1],1960 nM
same,potency estimated from few doses,FYN; [1],1170 nM
same,potency estimated from few doses,LYN; [1],1010 nM
same,potency estimated from few doses,MTOR; [1],571 nM
Cc1cccc(-c2nc(Nc3ccncc3)c3sccc3n2)n1 [GW869641X],potency estimated from few doses,RIPK2; [1],722 nM
same,potency estimated from few doses,TGFBR2,363 nM
CCn1c(-c2nonc2N)nc2c(C#CCN)ncc(OCCCN)c21.O=C(O)C(F)(F)F [GSK561866B],potency estimated from few doses,ROCK1; CATDS: 8.4465602866789904E-2,1010 nM
COc1ccc(Nc2ncc(C#N)c(Nc3ccccc3C(N)=O)n2)cc1N1CCN(C)CC1.Cl [GSK1558669A],potency estimated from few doses,CDK2,671 nM
same,potency estimated from few doses,"FYN; compound concentrations: 100 nM and 1000 nM (sheet 'Samples'), CATDS: 8.8706126087949692E-3",276 nM
same,potency estimated from few doses,"IRAK3; compound concentrations: 100 nM and 1000 nM (sheet 'Samples'), CATDS: 1.44351207371401E-2",72.7 nM
same,potency estimated from few doses,"LYN; compound concentrations: 100 nM and 1000 nM (sheet 'Samples'), CATDS: 6.9772111779179699E-3",724 nM
same,potency estimated from few doses,PDGFRB,1030 nM
same,potency estimated from few doses,"ULK1; compound concentrations: 100 nM and 1000 nM (sheet 'Samples'), CATDS: 1.40188360119969E-2",77.8 nM
CC(C)N1CCC(n2cnc(-c3ccc(F)cc3)c2-c2ccnc(N)n2)CC1 [SB-223132],potency estimated from few doses,CSK; [1],898 nM
same,potency estimated from few doses,EPHB3; [1],1410 nM
same,potency estimated from few doses,RIPK2; [1],559 nM
CCn1c(-c2nonc2N)nc2c(C#CC(C)(C)O)nc(OCCNC)cc21.Cl [GSK949675A],potency estimated from few doses,PRKG1; [1],1370 nM
CONC1=NC(=O)/C(=C/c2ccc3ncccc3c2)S1 [RO4613269-000],potency estimated from few doses,"PIK3CG; compound concentrations: 100 nM and 1000 nM (sheet 'Samples'), CATDS: 0.172527207279461",606 nM
O=C1NC(=O)C(N2CCc3ccccc32)=C1c1ccccc1Cl [SB-373598],potency estimated from few doses,AXL; [1],775 nM
same,potency estimated from few doses,CSK; [1],273 nM
same,potency estimated from few doses,EPHA1; [1],207 nM
same,potency estimated from few doses,EPHB3; [1],549 nM
same,potency estimated from few doses,FYN; [1],250 nM
same,potency estimated from few doses,LYN; [1],210 nM
same,potency estimated from few doses,MTOR; [1],461 nM
same,potency estimated from few doses,PIK3CG; [1],1110 nM
same,potency estimated from few doses,RIPK2; [1],273 nM
same,potency estimated from few doses,ULK1; [1],305 nM
Clc1cc(Cl)cc(Nc2ccnc(Nc3cc(Cl)cc(Cl)c3)n2)c1 [GSK175726A],potency estimated from few doses,"AXL; compound concentrations: 100 nM and 1000 nM (sheet 'Samples'), CATDS: 8.4752300032334103E-3",1710 nM
same,potency estimated from few doses,"CSK; compound concentrations: 100 nM and 1000 nM (sheet 'Samples'), CATDS: 1.17668577174877E-2",462 nM
same,potency estimated from few doses,"EPHA1; compound concentrations: 100 nM and 1000 nM (sheet 'Samples'), CATDS: 1.41379738320296E-2",280 nM
same,potency estimated from few doses,"EPHB3; compound concentrations: 100 nM and 1000 nM (sheet 'Samples'), CATDS: 8.8361902766531698E-3",1370 nM
same,potency estimated from few doses,"FYN; compound concentrations: 100 nM and 1000 nM (sheet 'Samples'), CATDS: 1.87889991520305E-2",150 nM
same,potency estimated from few doses,"LYN; compound concentrations: 100 nM and 1000 nM (sheet 'Samples'), CATDS: 1.7701594212269099E-2",169 nM
same,potency estimated from few doses,"MTOR; compound concentrations: 100 nM and 1000 nM (sheet 'Samples'), CATDS: 1.7554405068834999E-2",172 nM
same,potency estimated from few doses,"RIPK2; compound concentrations: 100 nM and 1000 nM (sheet 'Samples'), CATDS: 1.18071418274956E-2",457 nM
same,potency estimated from few doses,"ULK1; compound concentrations: 100 nM and 1000 nM (sheet 'Samples'), CATDS: 8.5136949732422407E-3",1670 nM
Cl.Nc1c(C(=O)c2cccc(C#CCN3CCCCC3)c2)cnn1-c1ccc(F)cc1 [RO1154461-001],potency estimated from few doses,"CSK; compound concentrations: 100 nM and 1000 nM (sheet 'Samples'), CATDS: 1.25977312115917E-2",877 nM
same,potency estimated from few doses,"EPHA1; compound concentrations: 100 nM and 1000 nM (sheet 'Samples'), CATDS: 1.62394808146854E-2",463 nM
same,potency estimated from few doses,"EPHB3; compound concentrations: 100 nM and 1000 nM (sheet 'Samples'), CATDS: 1.0883176780773701E-2",1390 nM
same,potency estimated from few doses,"RIPK2; compound concentrations: 100 nM and 1000 nM (sheet 'Samples'), CATDS: 1.2186963927709901E-2",966 nM
CNCC#Cc1c(F)ccc2c1/C(=C/c1[nH]ccc1OC)C(=O)N2.Cl [RO0281601-001],potency estimated from few doses,ICK,1700 nM
